The record followed here is PubChem BioAssay (Tox21).

Test [1] can be described thus: qHTS assay to identify small molecule agonists of the vitamin D receptor (VDR) signaling pathway - cell viability counter screen (AID 743224). Also: series mostly up to about 63 µM; nearly all actives have a fitted effect of over 50% in size. A digest of the protocol: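 Here cell health was gauged by luminescent ATP detection (CellTiter-Glo, 30 min RT) in VDR-bla cells that had been incubated with test compounds for 16 h at 37C and 5% CO2.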
For orientation: qHTS replaces the single test concentration by a dilution series.

Test [2] in a line: qHTS assay to identify small molecule antagonists of the vitamin D receptor (VDR) signaling pathway - cell viability counter screen (AID 743225). Also: nearly all actives have a fitted effect of over 50% in size. An outline of the steps: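 Cells (VDR-UAS-bla HEK 293T) are plated, rested 4 h at 37C, dosed with compound and 3 nM final 1-alpha,25-dihydroxy vitamin D3, and incubated 16 h. Viability is taken from CellTiter-Glo luminescence in the reporter wells.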

Test [3] is described as follows: qHTS assay to identify small molecule agonists of the NFkB signaling pathway - cell viability counter screen (AID 1159515; calls by dose curve; also: series mostly up to about 61 µM; nearly all actives have a fitted effect of over 55% in size). A digest of the protocol: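 5 hr compound treatment of NFkB-bla ME-180 cells (2,000/well, seeded overnight beforehand), followed by reporter substrate for 1.5 hr. CellTiter-Glo added afterward; luminescence after 30 min RT.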
Test [4] in a line: qHTS assay to identify small molecule agonists of the endoplasmic reticulum stress response signaling pathway (AID 1159516; active = well fitted activation curve with a large enough effect in the signal ratio in the repeat runs, not every such curve was filed as active; the % refers to the signal ratio). A digest of the protocol:
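Reporter HeLa cells (ESRE-beta-lactamase) underwent 5 hr compound incubation at 37 C and 5% CO2 in quantitative HTS format. Detection followed 2 hr of FRET substrate loading at room temperature.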

The nature of test [5]: qHTS assay to identify small molecule agonists of the endoplasmic reticulum stress response signaling pathway - cell viability counter screen (AID 1159517; calls by dose curve;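 also: HeLa cells carrying an ER stress response element beta-lactamase reporter; series mostly up to about 61 µM; nearly all actives have a fitted effect of over 50% in size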). A digest of the protocol: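 CellTiter-Glo was added to wells already read for beta-lactamase FRET, and luminescence was recorded 30 min later. Cells: ESRE-bla HeLa, 1,500 per well, compound exposure 5 hr at 37 C.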
Test [6] can be described thus: qHTS assay to identify small molecule antagonists of the retinoid-related orphan receptor gamma (ROR-gamma) signaling pathway - cell viability counter screen (AID 1159520). Also: nearly all actives have a fitted effect of over 50% in size. A digest of the protocol: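 Tet-on ROR gamma CHO cells (1,000/well) were plated 4 hr, given compounds in DMSO for 2 hr at 37 C, then induced with 1 uM final doxycycline for 16 hr. Viability was read as ATP by CellTiter-Glo luminescence after 30 min.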

For test [7], the target named is Nuclear receptor ROR-gamma (Homo sapiens) (UniProt P51449). Briefly: qHTS assay to identify small molecule antagonists of the retinoid-related orphan receptor gamma (ROR-gamma) signaling pathway (AID 1159521; also: nearly all actives have a fitted effect of over 50% in size; also: potency is read from the fitted curve at half-maximal effect). A digest of the protocol: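 RORγ antagonism is scored from reduced reporter luminescence in Tet-on CHO cells. Induction used 1 uM final doxycycline hyclate for 16 h at 37 C, following a 2 h compound exposure.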

Test [8] in a line: qHTS assay to identify small molecule agonists of the AP-1 signaling pathway - cell viability counter screen (AID 1159525; calls by dose curve; also: nearly all actives have a fitted effect of over 55% in size). A digest of the protocol: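 ME-180 AP-1-bla, 2500 cells/well, Opti-MEM + 0.5% dialyzed FBS; overnight 37 °C; cpd 15-pt titration, 5 h 37 °C; CellTiter-Glo 30 min RT; luminescence read; normalised to TOAB and DMSO controls.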
Test [9] in a line: qHTS assay to identify small molecule agonists of the AP-1 signaling pathway (AID 1159526; calls by dose curve).
Test [10] addresses Retinoic acid receptor RXR-alpha (Homo sapiens) (UniProt P19793). Briefly: qHTS assay to identify small molecule agonists of the RXR signaling pathway (AID 1159527; calls by dose curve; also: nearly all actives have a fitted effect of over 35% in size). A digest of the protocol: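 qHTS of the Tox21 10K library in GeneBLAzer RXR-alpha HEK 293T cells carrying a beta-lactamase reporter […]; 16 hr treatment, 9-cis retinoic acid as agonist control, FRET read-out.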

A short description of test [11]: qHTS assay to identify small molecule agonists of the RXR signaling pathway - cell viability counter screen (AID 1159529). Also: nearly all actives have a fitted effect of over 50% in size. Also: potency is read from the fitted curve at half-maximal effect. A digest of the protocol:
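Cell viability is measured by CellTiter-Glo luminescence, 30 min at room temperature, in wells already read for beta-lactamase. Engineered HEK 293T cells (RXR-alpha-UAS-bla) are dosed 16 hr at 37 C. Tetraoctyl ammonium bromide serves as positive control.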

The nature of test [12]: qHTS assay to identify small molecule antagonists of the retinoid acid receptor (RAR) signaling pathway - cell viability counter screen (AID 1159551). Also: nearly all actives have a fitted effect of over 35% in size. An outline of the steps:
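Seed C3RL4 cells; next day add compound, then retinol to 1 uM final; incubate 6 h at 37 C; add CellTiter-Glo; read luminescence after 30 min at RT.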

Test [13] is described as follows: qHTS assay to identify small molecule antagonists of the retinoic acid receptor (RAR) signaling pathway (AID 1159552; also: nearly all actives have a fitted effect of over 50% in size). An outline of the steps: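 Quantitative HTS in C3RL4 RARE-luciferase reporter cells. Compounds were added with 1 uM (final) retinol; luminescence was read after 6 hr.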
A short description of test [14]: qHTS assay to identify small molecule agonists of the retinoic acid receptor (RAR) signaling pathway (AID 1159553). Also: potency is read from the fitted curve at half-maximal effect. A digest of the protocol: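 Activation of retinol signaling was monitored via a RARE luciferase reporter in C3RL4 cells. After 6 hr compound treatment at 37 C, detection reagent was added for 30 min at room temperature before luminescence reading.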

A short description of test [15]: qHTS assay to identify small molecule antagonists of the estrogen related receptor (ERR) signaling pathway - cell viability counter screen (AID 1224818).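 Also: series mostly up to about 46 µM; viability measured after 17.5 h of compound exposure.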 An outline of the steps: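 In the same ERR cell assay, compound-treated wells (17.5 h, 37 C) were multiplexed with a fluorogenic viability reagent, CellTiter-Fluor, read after 30 min to flag cytotoxic substances.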

A short description of test [16]: qHTS assay to identify small molecule antagonists of the estrogen related receptor (ERR) signaling pathway (AID 1224819). An outline of the steps:
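qHTS in ERR cells, 2,000/well, 1536 format. Cpd (DMSO) added after 6 h settle, 18 h 37 C. One-Glo luminescence, 30 min RT.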

Test [17] in a line: qHTS assay to identify small molecule agonists of the estrogen related receptor (ERR) signaling pathway (AID 1224820). An outline of the steps: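 ERR reporter cell line (from NTP), 2,000 cells/well, incubated 6 h before compound addition, then 18 h at 37 C. Luminescence measured 30 min after One-Glo reagent at room temperature.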
The test system of test [18] is estrogen-related receptor alpha (ERRalpha) with PGC-1alpha coactivator, human. Briefly: qHTS assay to identify small molecule antagonists of the estrogen related receptor signaling pathway with the pleiotropic PPARgamma coactivator (PGC) (AID 1224821; calls by dose curve). An outline of the steps: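 PGC/ERR reporter cell line, plated 6 h before compound addition, then exposed 18 h at 37 °C. Luciferase activity read by luminescence 30 min after One-Glo addition; decrease indicates antagonism.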

A short description of test [19]: qHTS assay to identify small molecule antagonists of the estrogen related receptor signaling pathway with the pleiotropic PPARgamma coactivator (PGC) cell viability counter screen (AID 1224822; also: series mostly up to about 46 µM). An outline of the steps: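 Compounds in DMSO, with positive and negative controls, were applied to PGC/ERR cells (2,000/well) and left 17.5 h at 37 C before CellTiter-Fluor detection.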

Records with an inconclusive call do not appear. The source holds several records for some structures; these can differ, active in one and inactive in another. Activity calls are given as the source filed them. Unless noted, calls follow the shape of the dose curve; as a rule, active = well fitted curve in the direction sought with a large enough effect in the repeat runs; inconclusive = weak or mixed curves; inactive = no such curve, though single readings can be large; an effect the other way counts as inactive or inconclusive.

Sequence of Retinoic acid receptor RXR-alpha (Homo sapiens) (P19793 whole entry, looked up): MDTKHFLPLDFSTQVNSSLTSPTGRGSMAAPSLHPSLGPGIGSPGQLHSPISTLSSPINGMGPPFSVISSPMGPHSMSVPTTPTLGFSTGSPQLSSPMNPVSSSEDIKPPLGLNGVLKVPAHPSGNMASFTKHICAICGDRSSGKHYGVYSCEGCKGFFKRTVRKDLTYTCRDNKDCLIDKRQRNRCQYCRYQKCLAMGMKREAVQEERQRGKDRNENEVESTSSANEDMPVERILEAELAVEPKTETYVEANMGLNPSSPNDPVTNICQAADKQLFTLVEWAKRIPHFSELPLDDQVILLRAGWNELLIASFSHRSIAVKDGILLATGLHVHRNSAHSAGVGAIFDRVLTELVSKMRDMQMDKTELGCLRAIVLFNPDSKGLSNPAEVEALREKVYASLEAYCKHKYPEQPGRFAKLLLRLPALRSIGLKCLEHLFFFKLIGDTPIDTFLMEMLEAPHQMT

In the case of `Clc1nc(Cl)nc(Nc2ccccc2Cl)n1`, the Potency entry in test [1], in [2], in test [5], in test [6], in test [7] and in [8] was “inactive” each time. Moreover, the Potency entry in test [10], in test [11], in [12], in test [13] and in test [14] was “inactive” in each case. In addition, the outcome in test [3], in test [4] and in test [9] was inactive.
For `Cc1ccc(-c2nc3ccc(C)cn3c2CC(=O)N(C)C)cc1`, the Potency result in test [1], in test [2], in [5], in test [6], in test [7] and in test [8] was “inactive” in each case. The Potency result in test [10], in test [11], in test [12] and in test [13] was “inactive” throughout. For the same compound, the result in test [3], in test [4] and in test [9] was inactive. Also, in test [14], the Potency is 23.7 µM (active).
For `CCCN1CCC[C@@H]2Cc3[nH]ncc3C[C@H]21`, the Potency entry in [1], in test [2], in test [5], in [6], in [7] and in test [8] was “inactive” throughout. Further, the Potency entry in test [10], in test [11], in [13] and in test [14] was “inactive” each time. In addition, the call in [3], in [4], in [9], in [15], in test [16] and in test [17] was inactive. For the same compound, the compound was called inactive in test [18] and in [19].
As to `CC(=O)CN(CC(C)=O)N=O`, the Potency entry in test [2], in test [5], in [6], in [7], in [8] and in test [10] was “inactive” throughout. The Potency result in [11] and in test [13] was “inactive” each time. Moreover, the compound was called inactive in test [3], in [4] and in [9].
As to `N[C@@H]1C[C@H]1c1ccccc1`, the Potency entry in test [2], in [5], in test [6], in test [7], in test [8] and in test [10] was “inactive” in each case. Moreover, the Potency entry in test [11], in test [13] and in test [14] was “inactive” each time. For the same compound, the compound was classed as inactive in [3], in [4] and in test [9].
`CN(C)C1CCCCC1`: the Potency result in test [1], in [2], in test [5], in test [6], in [7] and in test [8] was “inactive” throughout. The Potency entry in test [10], in test [11], in [12], in [13] and in test [14] was “inactive” in each case. Moreover, the compound was classed as inactive in [3], in test [4] and in test [9].
On to `C=CC1(C)OC(=O)N(c2cc(Cl)cc(Cl)c2)C1=O` (configuration not stated), for which the Potency entry in test [1], in [2], in [5], in test [6], in test [8] and in test [12] was “inactive” throughout. Besides, the compound was called inactive in test [3], in test [4] and in test [9]. Besides, the Potency in test [7] is 43 µM (active) and inactive; in [11] it was 34.5 µM (active) and inactive.
Take `COc1cccc([C@@]2(O)CCCC[C@@H]2CN(C)C)c1`: the Potency result in test [1], in [2], in [5], in test [6], in [7] and in test [8] was “inactive” throughout. Moreover, the Potency entry in test [10], in [11], in [12], in [13] and in [14] was “inactive” throughout. For the same compound, the compound was classed as inactive in test [3], in [4] and in test [9].
As for `Oc1ccc2c3c1O[C@H]1[C@@H](O)C=C[C@H]4[C@@H](C2)NCC[C@@]341`, the Potency result in test [1], in test [2], in test [5], in [6], in test [7] and in [8] was “inactive” each time. Further, the Potency result in [10], in test [11], in [12] and in test [14] was “inactive” each time. The compound was called inactive in test [3], in test [4] and in test [9].
For the compound `COC1=CC(=O)O[C@@H](/C=C/c2ccccc2)C1`, the Potency entry in test [2], in [5], in test [6], in [7], in test [8] and in [10] was “inactive” in each case. In addition, the Potency result in test [11] and in test [13] was “inactive” in each case. Also, the result in test [3], in test [4] and in [9] was inactive. The Potency in test [14] is 24.7 µM (active).
As for `NCC1(CC(=O)O)CCCCC1`, the Potency result in test [1], in test [5], in [6], in [7], in test [8] and in [10] was “inactive” throughout. Besides, the Potency result in test [11], in test [12] and in [13] was “inactive” in each case. Also, the result in [3], in [4], in test [9], in test [15] and in test [19] was inactive.
Turning to `C[C@H](CN1CCOCC1)C(C(=O)N1CCCC1)(c1ccccc1)c1ccccc1`, the Potency result in test [1], in [5], in [6], in test [7], in [8] and in test [10] was “inactive” throughout. Further, the Potency result in [11] and in test [12] was “inactive” in each case. Besides, the compound was classed as inactive in [3], in test [4] and in test [9].
Take `COC[C@@H](NC(C)=O)C(=O)NCc1ccccc1`: the Potency result in [2], in test [5], in [6], in test [7], in test [8] and in test [10] was “inactive” each time. For the same compound, the Potency result in test [11], in test [12], in test [13] and in test [14] was “inactive” throughout. Further, the result in test [3], in test [4] and in test [9] was inactive.
Regarding `BrCC1CO1` (configuration not stated), the Potency entry in test [1], in [2], in test [5], in test [6], in test [7] and in test [8] was “inactive” each time. Moreover, the Potency result in test [10], in test [11], in [12] and in test [13] was “inactive” throughout. For the same compound, the compound was classed as inactive in [3], in test [4] and in test [9].
`C=C(Cl)CSC(=S)N(CC)CC`: the Potency entry in [2], in test [5], in test [6], in test [7], in [8] and in [10] was “inactive” throughout. Besides, the Potency result in [11], in test [12], in test [13] and in test [14] was “inactive” in each case. Moreover, the compound was classed as inactive in test [3], in test [4] and in test [9].
